ALOX12 inhib – inhibitors of human 12-lipoxygenase (ALOX12); P18054; purified 12-hLO, xylenol orange hydroperoxide absorbance; Potency, µM (doses to about 57.1 µM), inactives show at the top dose activity change, negative = inhibition, most hits filed as inhibitors; 150,000 tested, 0.12% active; active means well fitted inhibition curve with a large enough effect; inconclusive means small, poorly fitted or top-dose-only effect; further: potency means the concentration at half of the fitted maximal effect; nearly all actives have a fitted effect of over 55% in size
Target sequence (P18054 whole entry, looked up): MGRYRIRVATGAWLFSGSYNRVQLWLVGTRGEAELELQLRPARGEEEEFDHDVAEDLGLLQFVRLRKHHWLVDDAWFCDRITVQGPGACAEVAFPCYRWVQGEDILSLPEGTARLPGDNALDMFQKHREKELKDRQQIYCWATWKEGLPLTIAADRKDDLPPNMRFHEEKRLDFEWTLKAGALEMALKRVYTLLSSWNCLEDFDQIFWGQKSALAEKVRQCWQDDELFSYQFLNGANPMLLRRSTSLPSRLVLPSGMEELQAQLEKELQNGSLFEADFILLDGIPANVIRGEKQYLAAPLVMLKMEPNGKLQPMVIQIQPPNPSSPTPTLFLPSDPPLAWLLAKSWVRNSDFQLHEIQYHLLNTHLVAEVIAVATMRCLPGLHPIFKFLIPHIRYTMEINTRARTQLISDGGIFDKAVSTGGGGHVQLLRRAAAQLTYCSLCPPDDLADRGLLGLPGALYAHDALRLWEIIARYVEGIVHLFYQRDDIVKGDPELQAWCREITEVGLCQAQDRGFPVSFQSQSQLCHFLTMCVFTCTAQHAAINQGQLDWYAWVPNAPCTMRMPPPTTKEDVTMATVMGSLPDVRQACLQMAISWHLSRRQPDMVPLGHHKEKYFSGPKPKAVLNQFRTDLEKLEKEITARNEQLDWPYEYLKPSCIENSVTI
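Hydroperoxide formation by human 12-lipoxygenase from 40 uM arachidonic acid was followed colorimetrically via ferric-xylenol orange complex, using the 573/405 nm absorbance ratio. Enzyme concentration was 150 nM, with 30 min reaction at room temperature.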
HPGD inh – HPGD (human) dehydrogenase inhibition; Potency, µM, inactives show at the highest dose activity change, negative = inhibition, hits mostly inhibitors; P15428; purified HPGD, NADH fluorescence kinetic, PGE2 substrate; AID 894; 150,000 tested, 4.3% active; further: potency means the concentration at half of the fitted maximal effect
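NADH formation kinetics: reaction with 30 uM PGE2 and 1 mM NAD+ (final), 20 nM enzyme, Tris-HCl pH 8 with Tween 20, after 15 min compound preincubation at room temperature. Fluorescence change, last versus first of five reads.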
PNC assembly inh – blocks assembly of the perinucleolar compartment | PC3M PTB-GFP, PNC prevalence imaging, 16 h; stronger effect = lower value | activity change (PNC), negative = inhibition, % at 10 µM | 140,000 tested, 3.1% active | AID 2417;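 active means readout at or below -70, meaning at least 70% loss of cells showing the perinucleolar compartment, a nuclear body marking cancer cells; inconclusive means readout between -30 and a set limit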;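 further: plate controls were DMSO wells for no effect and camptothecin positive control wells for full effect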
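PC3M cells stably expressing PTB-GFP, 750–1000 cells/well, treated 16 h at 37 °C with compound (23 nl of library stock), in duplicate. After paraformaldehyde fixation and Hoechst stain, imaged at 20x; PNC prevalence scored by image analysis.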
Lamin A splicing – LMNA splicing modulation; 200,000 tested, 0.01% active; Potency, µM (doses to about 46.1 µM), inactives show top-dose ratio change, negative = inhibition, actives largely listed as inhibitors; HeLa LMNA splicing GFP/RFP minigene ratio, 48 h; active means well fitted inhibition curve with a large enough effect in the signal ratio, with a control signal flat, not every such curve was filed as active; inconclusive means small, poorly fitted or top-dose-only effect, or effect the other way, or a change in a side signal; the % refers to the signal ratio; further: potency means the concentration at half of the fitted maximal effect
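S3 HeLa cells stably expressing lamin A-EGFP splicing minigene plus DsRed2, 600 cells/well, 48 h compound exposure at 37C. Laser-scanning cytometry; analysed as GFP (500-530 nm)/RFP (575-640 nm) total intensity ratio; 0.5% DMSO vehicle.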
ALDH1A1 block – inhibitors of human aldehyde dehydrogenase 1A1. 220,000 tested, 7.3% active. AID 1030. Potency, µM (doses to about 75.3 µM), for inactives: at the highest dose activity, negative = inhibition, usual class: inhibitors. P00352. Purified ALDH1A1, NADH fluorescence, propionaldehyde substrate;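 further: potency means the concentration at half of the fitted maximal effect; plate controls were no enzyme wells and a reference inhibitor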
Active calls of the source: *; ! = not confirmed by another sample; [ ] = remark or other dose. In the library only some 10% were active in any assay of this set; here they are far more common. Unless noted, the call rests on the fitted dose curve; in most records, active means well fitted inhibition curve with a large enough effect (not every such curve was filed as active); inconclusive means small, poorly fitted or top-dose-only effect, or another doubt; inactive means no such curve, though single readings can be large or run the other way. Unless noted, on the % scale 0 is the no-effect control and ±100 the full control effect.

CC(C)COc1ccc(C(=O)Nc2nnc(S(=O)(=O)N(C)Cc3ccco3)s2)cc1 was read as Lamin A splicing -9%[46 µM].
`CCOC(=O)N1CCN(c2ccc(Cl)cc2)CC1` gave ALOX12 inhib 0%, HPGD inh -10%, PNC assembly inh 18, Lamin A splicing 5% and ALDH1A1 block 5%.
`O=c1[nH]c(CN2CCCCC2)nc2c1C1(CCCCC1)Cc1ccccc1-2` gave ALOX12 inhib 5%, HPGD inh -10%, PNC assembly inh inconclusive, Lamin A splicing 12% and ALDH1A1 block 6%.
For CC(=O)OCCNc1cc(SCc2ccco2)c2nonc2c1[N+](=O)[O-] the results were ALOX12 inhib -14%, HPGD inh inconclusive, PNC assembly inh 13, Lamin A splicing inconclusive and ALDH1A1 block inconclusive.
`OCc1ccncc1.OCc1ccncc1.[Cl][Pt]([Cl])([Cl])[Cl]` gave ALOX12 inhib -17%[11.4 µM], HPGD inh inconclusive and ALDH1A1 block 2.8µM*.
O=C(COC(=O)c1cnc(Cl)c(Cl)c1)NCCC1=CCCCC1 was read as Lamin A splicing 4%[46 µM] and ALDH1A1 block 13µM*.
For N#CCCn1cc(/C=N/NC(=O)c2ccncc2)c(-c2ccccc2)n1 the results were ALOX12 inhib -2%, HPGD inh -15%, PNC assembly inh -84*, Lamin A splicing -11% and ALDH1A1 block -10%.
`COc1ccc2c(c1)NC1(O)c3ccccc3C(=O)C21O` (configuration not stated) gave ALOX12 inhib -2%, HPGD inh -3%, PNC assembly inh 19, Lamin A splicing -2% and ALDH1A1 block 4%.
O=C(C1CCN(C2CC(=O)N(c3ccc(Cl)cc3)C2=O)CC1)N1CCOCC1 (configuration not stated) was read as ALOX12 inhib 0%, HPGD inh -9%, PNC assembly inh -6, Lamin A splicing -5% and ALDH1A1 block 13µM*.
`COc1ccc(OC)c(/C(C)=N/Nc2ccc(C(=O)O)cc2)c1` gave ALDH1A1 block -13%.
`O=C(c1ccc(S(=O)(=O)Nc2ccccc2)cc1)N1CCOCC1` gave ALOX12 inhib 4%, HPGD inh -9%, PNC assembly inh 51, Lamin A splicing 1% and ALDH1A1 block 4%.
`CCOC(=O)c1nn(-c2ccc(OC)cc2)c(=O)c2c(N)scc12` gave ALOX12 inhib -21%, HPGD inh -26%, PNC assembly inh inconclusive, Lamin A splicing -13% and ALDH1A1 block 8.9µM*.
Screening COc1ccc(-c2nnc3ccc(SCC(=O)NCc4ccco4)nn23)cc1OC returned ALOX12 inhib 11%, HPGD inh 14µM*, PNC assembly inh -5, Lamin A splicing -5% and ALDH1A1 block -50%.
Screening CCN(CC)c1ccc2cc(C(N)=O)c(=N)oc2c1 returned ALDH1A1 block -7%.
Screening COc1ccc(N(Cc2cccs2)C(=O)COc2cccc(Cl)c2)cc1 returned Lamin A splicing 3%[46 µM].
Screening Cc1cc(C)nc(SCC(=O)c2cc3ccccc3oc2=O)n1 returned ALOX12 inhib -19%, HPGD inh 18µM*, PNC assembly inh -29, Lamin A splicing inconclusive and ALDH1A1 block 14µM*.
`COCCN(CCOC)c1nc(C)nc2c1nc(-c1ccccc1)n2CCN(C)C` gave ALOX12 inhib 0%, HPGD inh inconclusive and ALDH1A1 block inconclusive.
Screening Cn1c2c(c(=O)n(C)c1=O)CN(CCCN1CCOCC1)CN2 returned ALOX12 inhib 0%, HPGD inh -1%, PNC assembly inh -84*, Lamin A splicing 5% and ALDH1A1 block -1%.
`CCn1c(SCc2ccccc2Cl)nc2nc3c(cc2c1=O)CCCC3` gave ALOX12 inhib -5%, HPGD inh -13%, PNC assembly inh 6, Lamin A splicing inconclusive and ALDH1A1 block 16µM*.
`Cc1cc(N=CC2=C(O)CC(C)(C)CC2=O)no1` gave ALOX12 inhib -4%, HPGD inh -1%, PNC assembly inh -20, Lamin A splicing -5% and ALDH1A1 block -7%.
`CC(=O)NCc1ccc(C(=O)CCl)s1` gave ALDH1A1 block 0.14µM*.
`COc1cc2nc(SCC(=O)NCCc3ccccc3)n(Cc3ccco3)c(=O)c2cc1OC` gave ALOX12 inhib -3%, HPGD inh -10%, PNC assembly inh 36, Lamin A splicing -13% and ALDH1A1 block 3.5µM*.
CC(C)c1ccc(N(CC(=O)NN=C2CCN(C)CC2)S(=O)(=O)c2ccccc2)cc1 was read as Lamin A splicing -3%[9.22 µM] and ALDH1A1 block inconclusive.
Screening COc1ccc(-c2c(O)c3c(OC)c4c(cc3oc2=O)OC(C)(C)C=C4)cc1 returned ALOX12 inhib -12%, HPGD inh -22%, Lamin A splicing -7% and ALDH1A1 block inconclusive.
Screening O=[N+]([O-])c1ccc(/C=N/NC(=S)Nc2ccccc2F)o1 returned ALOX12 inhib -5%, HPGD inh -12%, PNC assembly inh inconclusive, Lamin A splicing -5% and ALDH1A1 block inconclusive.
`CCn1cc(C(=O)NCc2ccccn2)c(=O)c2cc(F)c(N3CCN(C)CC3)cc21` gave ALOX12 inhib 6%, HPGD inh -19%, PNC assembly inh 1, Lamin A splicing -5% and ALDH1A1 block inconclusive.
Screening Cc1onc(-c2c(F)cccc2Cl)c1C(=O)N1CCc2ccccc2C1 returned ALOX12 inhib -4%, HPGD inh -10%, PNC assembly inh inconclusive, Lamin A splicing 4% and ALDH1A1 block -5%.
Screening O=C(Nc1ccccc1Cl)c1cc(S(=O)(=O)N2CCCC(C(=O)O)C2)ccc1F (configuration not stated) returned ALOX12 inhib -5%, HPGD inh -23%, PNC assembly inh inconclusive, Lamin A splicing inconclusive and ALDH1A1 block 22µM*.
For COc1ccc(S(=O)(=O)n2nc(OC(=O)C3CCCCC3)cc2N)cc1 the results were ALOX12 inhib -8%, HPGD inh -12%, PNC assembly inh -1, Lamin A splicing -2% and ALDH1A1 block 2µM*.
`O=[N+]([O-])c1ccc(S(=O)(=O)N2CCn3cccc3C2c2ccc(Br)cc2)cc1` (configuration not stated) gave Lamin A splicing -6%[46 µM].
Screening CCOc1ccc2nc(SCC(=O)c3ccc(Cl)s3)sc2c1 returned ALOX12 inhib -11%, HPGD inh inconclusive, PNC assembly inh inconclusive, Lamin A splicing inconclusive and ALDH1A1 block 4%.
CC(Oc1ccc2c(-c3ccccc3)cc(=O)oc2c1)C(=O)O (configuration not stated) was read as ALOX12 inhib 4%, HPGD inh inconclusive, PNC assembly inh 33, Lamin A splicing -4% and ALDH1A1 block 28µM*.

From PubChem
